Measured values: PubChem BioAssay (NCI)
About 79,000 compounds went through this panel and 15% of them were active in at least one assay; those are over-represented in the sample as a whole. Active and inactive are the calls of the source. Cut-off read from the data, not from the text of the source: active = growth inhibition above about 70%; inactive = the rest.

Experiments:
[1] = NCI Yeast Anticancer Drug Screen. Data for the mec2-1 strain (AID 157); details: S. cerevisiae mec2-1 strain, hits give high values
How it was run: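 Each compound was tested on mec2-1 yeast, a strain altered in DNA damage repair or cell cycle control. Growth inhibition is reported relative to vehicle.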

[2] = NCI Yeast Anticancer Drug Screen. Data for the rad14 strain (AID 159);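 note: 0% = growth of vehicle-treated control cultures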; details: S. cerevisiae rad14 strain growth inhibition, hits give high values
How it was run: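 A mutant yeast strain defective in DNA damage repair is treated with compound; inhibition of its growth is scored against untreated, vehicle-exposed cultures.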

[3] = NCI Yeast Anticancer Drug Screen. Data for the sgs1 mgt1 strain (AID 161);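 note: 0% = growth of cultures given vehicle only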; details: S. cerevisiae sgs1 mgt1 strain, hits give high values
How it was run: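 Mutant yeast exposed to compound; growth scored against vehicle-only wells.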

[4] = NCI Yeast Anticancer Drug Screen. Data for the CLN2oe strain (AID 163);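 note: 0% = growth of vehicle-only control cultures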; details: S. cerevisiae CLN2oe strain, hits give high values
How it was run: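 First, the altered yeast strain was treated with each compound; second, its growth was measured; finally, inhibition was derived by comparison with vehicle controls.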

[5] = NCI Yeast Anticancer Drug Screen. Data for the cln2 rad14 strain (AID 165);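 note: 0% = growth equal to vehicle treated cultures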; details: S. cerevisiae cln2 rad14 strain, hits give high values
How it was run: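 Test compounds were added to cln2 rad14 yeast cultures; inhibition of growth was then determined by comparison with vehicle treatment.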

[6] = NCI Yeast Anticancer Drug Screen. Data for the bub3 strain (AID 167); details: S. cerevisiae bub3 mutant strain, hits give high values
How it was run: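 Steps: expose the mutant yeast strain to compound; grow alongside vehicle-treated cultures; measure growth; express inhibition against the vehicle cultures.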

[7] = NCI Yeast Anticancer Drug Screen. Data for the wt2 strain (AID 169);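 note: 0% = growth of vehicle-treated yeast cultures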; details: S. cerevisiae wt2 strain growth inhibition, hits give high values
How it was run: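 The panel's yeast strains carry defined changes in DNA repair or cell cycle genes. Each strain is grown with compound, and growth loss is scored relative to vehicle.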

[8] = NCI Yeast Anticancer Drug Screen. Data for the sgs1 strain (AID 173);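 note: 0% = growth of vehicle-only control cultures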; details: S. cerevisiae sgs1 mutant, hits give high values
How it was run: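 Vehicle-treated cultures served as reference for growth inhibition of a yeast strain altered in DNA damage repair or cell cycle control after compound exposure.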

[9] = NCI Yeast Anticancer Drug Screen. Data for the mlh1 rad18 strain (AID 175); details: S. cerevisiae mlh1 rad18 strain growth inhibition, hits give high values
How it was run: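 Inhibition values reflect reduced growth of mutant yeast versus vehicle-treated controls following compound exposure; the mutations affect DNA damage repair.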

[10] = NCI Yeast Anticancer Drug Screen. Data for the rad18 strain (AID 177); details: S. cerevisiae rad18 mutant growth inhibition, hits give high values
How it was run: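 Steps: expose repair-mutant yeast to compound; measure growth; express as inhibition relative to vehicle control.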

[11] = NCI Yeast Anticancer Drug Screen. Data for the wt1 strain (AID 149);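 note: 0% = growth of vehicle-treated wt1 cultures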; details: S. cerevisiae wt1 strain (SPY 50644) growth inhibition, hits give high values
How it was run: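 Compounds are added to wt1 yeast cultures. Growth is then measured. Inhibition is expressed relative to vehicle-treated controls.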

[12] = NCI Yeast Anticancer Drug Screen. Data for the rad50EPP+ strain (AID 151);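 note: 0% = growth of vehicle-treated control cultures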; details: S. cerevisiae rad50 mutant strain, hits give high values
How it was run: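 Genetically defined yeast (rad50EPP+, DNA damage repair alteration) is grown with compound, and inhibition of growth is expressed relative to vehicle-treated controls.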

[13] = NCI Yeast Anticancer Drug Screen. Data for the mgt1 strain (AID 153); details: S. cerevisiae mgt1 mutant growth inhibition, hits give high values
How it was run: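 In the mgt1 strain, test compounds were added and growth inhibition was determined relative to vehicle-treated controls.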

[14] = NCI Yeast Anticancer Drug Screen. Data for the rad50 strain (AID 155);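 note: 0% = growth of vehicle-only cultures of the same strain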; details: S. cerevisiae rad50 strain growth inhibition, hits give high values
How it was run: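 Inhibition values express reduced yeast growth in compound-treated cultures relative to vehicle-treated controls.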

[15] = NCI Yeast Anticancer Drug Screen. Data for the mlh1 strain (AID 171);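 note: 0% = growth of vehicle-treated control cultures of the same strain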; details: S. cerevisiae mlh1 strain growth inhibition, hits give high values
How it was run: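 Inhibition values reflect reduced yeast growth in the presence of compound, referenced to vehicle controls, using a strain chosen for its alteration in DNA repair or cell cycle control.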

[16] = at 5.0 µM (retest, dose inferred, filed as 0.5)
[17] = at 50.0 µM (retest, dose inferred, filed as 5.0)

Measured: growth inhibition

COc1cc(NCCCCCNC(C)C)c2ncccc2c1Cl
inactive: [1]; at 100.0 µM 10% | [2]; at 1.2 µM 0% | [2]; at 3.7 µM 5% | [2]; at 11.0 µM 15% | [2]; at 33.0 µM 24% | [2]; at 100.0 µM 24% | [3]; [16] 5% | [3]; [17] 28% | [3]; at 50.0 µM 52.5% | [4]; at 1.2 µM 0% | [4]; at 3.7 µM -6% | [4]; at 11.0 µM 6% | [4]; at 33.0 µM 14% | [4]; at 100.0 µM 36% | [5]; [16] 8% | [5]; [17] 41% | [5]; at 50.0 µM 26.8% | [6]; at 1.2 µM -2% | [6]; at 3.7 µM -1% | [6]; [16] 6% | [6]; at 11.0 µM 3% | [6]; at 33.0 µM 11% | [6]; [17] 38% | [6]; at 50.0 µM 36.5% | [6]; at 100.0 µM 25% | [7]; at 1.2 µM -2% | [7]; at 3.7 µM -1% | [7]; at 11.0 µM 0% | [7]; at 33.0 µM 7% | [7]; at 100.0 µM 6% | [8]; at 1.2 µM -1% | [8]; at 3.7 µM -2% | [8]; at 11.0 µM 3% | [8]; at 33.0 µM 13% | [8]; at 100.0 µM 23% | [9]; [16] 5% | [9]; [17] 38% | [9]; at 50.0 µM 56.8% | [10]; at 1.2 µM -1% | [10]; at 3.7 µM -4% | [10]; at 11.0 µM -1% | [10]; at 33.0 µM 5% | [10]; at 100.0 µM 13%

O=S(=O)(O)c1ccc2c(N=Nc3c(O)ccc4ccccc34)cccc2c1
inactive: [11]; at 1.2 µM 0% | [11]; at 3.7 µM 1% | [11]; at 11.0 µM 21% | [11]; at 33.0 µM 50% | [12]; at 1.2 µM -3% | [12]; at 3.7 µM -1% | [12]; at 11.0 µM 17% | [12]; at 33.0 µM 35% | [12]; at 100.0 µM 39% | [13]; at 1.2 µM 0% | [13]; at 3.7 µM 0% | [13]; at 11.0 µM 12% | [13]; at 33.0 µM 37% | [13]; at 100.0 µM 66% | [14]; at 1.2 µM 4% | [14]; at 3.7 µM 14% | [14]; [16] 26% | [14]; at 11.0 µM 56% | [1]; at 1.2 µM 1% | [1]; at 3.7 µM 6% | [1]; [16] 3% | [1]; at 11.0 µM 20% | [1]; at 33.0 µM 38% | [1]; [17] 48% | [2]; at 1.2 µM 1% | [2]; at 3.7 µM 1% | [2]; at 11.0 µM 20% | [2]; at 33.0 µM 40% | [3]; [16] -1% | [4]; at 1.2 µM -1% | [4]; at 3.7 µM -4% | [4]; at 11.0 µM -3% | [4]; at 33.0 µM 14% | [5]; [16] 0% | [5]; [17] -11% | [5]; at 50.0 µM 32.5% | [6]; at 1.2 µM -2% | [6]; at 3.7 µM -1% | [6]; [16] 0% | [6]; at 11.0 µM 23% | [6]; at 33.0 µM 59% | [6]; [17] 55% | [7]; at 1.2 µM -1% | [7]; at 3.7 µM 0% | [7]; at 11.0 µM 13% | [7]; at 33.0 µM 37% | [15]; at 1.2 µM 4% | [15]; at 3.7 µM 4% | [15]; at 11.0 µM 17% | [15]; at 33.0 µM 4% | [9]; [16] 9% | [10]; at 1.2 µM 4% | [10]; at 3.7 µM 33%
active: [11]; at 100.0 µM 71% | [14]; at 33.0 µM 71% | [14]; [17] 82% | [14]; at 50.0 µM 91.8% | [14]; at 100.0 µM 85% | [1]; at 50.0 µM 83.3% | [1]; at 100.0 µM 84% | [2]; at 100.0 µM 80% | [3]; [17] 70% | [3]; at 50.0 µM 83.2% | [4]; at 100.0 µM 74% | [6]; at 50.0 µM 93.8% | [6]; at 100.0 µM 75% | [7]; at 100.0 µM 74% | [15]; at 100.0 µM 70% | [9]; [17] 80% | [9]; at 50.0 µM 87.9% | [10]; at 11.0 µM 77% | [10]; at 33.0 µM 87% | [10]; at 100.0 µM 92%

CC(=O)O/N=C/c1c2ccccc2cc2ccccc12
inactive: [11]; at 1.2 µM -1% | [11]; at 3.7 µM 2% | [11]; at 11.0 µM 0% | [11]; at 33.0 µM 3% | [11]; at 100.0 µM 10% | [12]; at 1.2 µM 14% | [12]; at 3.7 µM 24% | [12]; at 11.0 µM 44% | [12]; at 33.0 µM 64% | [12]; at 100.0 µM 66% | [13]; at 1.2 µM -4% | [13]; at 3.7 µM -3% | [13]; at 11.0 µM -1% | [13]; at 33.0 µM 9% | [13]; at 100.0 µM 20% | [14]; at 1.2 µM 0% | [14]; at 3.7 µM 1% | [14]; [16] 55% | [14]; at 11.0 µM 5% | [14]; at 33.0 µM 20% | [14]; at 50.0 µM 15.2% | [14]; at 100.0 µM 62% | [1]; at 1.2 µM -3% | [1]; at 3.7 µM 2% | [1]; [16] 4% | [1]; at 11.0 µM 7% | [1]; at 33.0 µM 20% | [1]; [17] 18% | [1]; at 50.0 µM 8.65% | [1]; at 100.0 µM 26% | [2]; at 1.2 µM -2% | [2]; at 3.7 µM 0% | [2]; at 11.0 µM 5% | [2]; at 33.0 µM 23% | [3]; [16] 30% | [3]; at 50.0 µM 63.6% | [4]; at 1.2 µM -10% | [4]; at 3.7 µM -20% | [4]; at 11.0 µM -13% | [4]; at 33.0 µM -6% | [4]; at 100.0 µM -6% | [5]; [16] 15% | [5]; [17] 40% | [5]; at 50.0 µM -47.8% | [6]; at 1.2 µM 9% | [6]; at 3.7 µM 12% | [6]; [16] 58% | [6]; at 11.0 µM 26% | [6]; at 33.0 µM 47% | [6]; at 50.0 µM 43.1% | [6]; at 100.0 µM 63% | [7]; at 1.2 µM -1% | [7]; at 3.7 µM -1% | [7]; at 11.0 µM -2% | [7]; at 33.0 µM 13% | [7]; at 100.0 µM 32% | [15]; at 1.2 µM 1% | [15]; at 3.7 µM -1% | [15]; at 11.0 µM 1% | [15]; at 33.0 µM 17% | [15]; at 100.0 µM 52% | [9]; at 50.0 µM 33% | [10]; at 1.2 µM 0% | [10]; at 3.7 µM -1% | [10]; at 11.0 µM 11% | [10]; at 33.0 µM 54%
active: [14]; [17] 90% | [2]; at 100.0 µM 78% | [3]; [17] 88% | [6]; [17] 84% | [9]; [16] 80% | [9]; [17] 92% | [10]; at 100.0 µM 83%
